Bioassay records from PubChem.
Many of the other results were omitted from the sample, so hits are more common in it than they were.
Dicer processing = human Dicer pre-microRNA cleavage inhibition. Q9UPY3. cat-ELCCA pre-miR-21 Dicer processing, chemiluminescence; hits give high values. z-score at 25 µM. actives 6% (n = 47,000). AID 1347074; in the data active means z-score above about 3, passing the limit was not always enough;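 further: plate controls were vehicle for no effect and no enzyme for full effect; higher signal means more uncleaved substrate so more Dicer inhibition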
The depositor's hits bear a star.

SMILES	Dicer processing
Cc1nc(-c2ccc(F)cc2)c(CC(=O)O)s1	0.61
CN(C)C=C1C(=O)CC(c2ccc(Cl)cc2)CC1=O (stereo not drawn)	-0.53
CCNc1oc(COc2ccc(F)cc2)nc1C#N	2.28
Clc1ccc(-c2nnc(N3CCOCC3)o2)cc1Cl	-0.28
COc1cc2c(cc1OC)-c1c(C#N)c(-c3ccc(C)cc3)c(C(=O)c3cccs3)n1CC2	6.22*
Cc1cccn2cc(-c3cccc(S(=O)(=O)N4CCCC4)c3)nc12	-0.04
O=C1C2C(C(=O)C3C1[C@H]1C=C[C@@H]3C1)[C@H]1C=C[C@@H]2C1 (stereo partly drawn)	-0.93
O=C(NNc1ccc(C(F)(F)F)cn1)c1ccc(Cl)c(Cl)c1	1.12
CCOC(=O)c1oc2cc(O)ccc2c(=O)c1-c1ccc2c(c1)OCCO2	2.57
CSc1nnc2c(n1)OC(c1ccc(Br)cc1)N(C(C)=O)c1ccccc1-2 (stereo not drawn)	-1.53
Cc1nnc(SCC(=O)Nc2ccc(F)cc2F)s1	0.78
O=c1[nH]c2c(nnn2Cc2ccccc2Cl)c(=O)n1-c1cccc(Cl)c1	2.44
O=C1C2C(c3ccc(F)cc3)OC3(C(=O)c4ccccc4C3=O)C2C(=O)N1Cc1ccc(Cl)cc1 (stereo not drawn)	-1.16
CC(C)(C)NC(=O)Cn1ccc(C(F)(F)F)n1	0.08
O=C(Oc1ccc2occ([N+](=O)[O-])c2c1)c1ccc(C(F)(F)F)cc1	4.68*
COc1ccc(C2CC(=O)C3=C(C2)Nc2ccccc2NC3c2ccc(OC(C)=O)c(OC)c2)cc1 (stereo not drawn)	1.56
COc1cccc(C(=O)CC2(O)C(=O)N(CCc3ccccc3)c3ccc(Br)cc32)c1 (stereo not drawn)	5.75
CCCN1C(=O)C2(/C(=C(/O)c3ccc(C)cc3)C(=O)C(=O)N2CCCOC)c2ccccc21 (stereo not drawn)	1.22
O=C(O)CSc1cccc(C(F)(F)F)c1	-0.68
OCCN1CCN(CCCN2c3ccccc3Sc3ccc(Cl)cc32)CC1	31.9
CCOC(=O)N1CCc2c(sc3c2C(=O)NC(c2ccc(OCC)cc2)N3)C1 (stereo not drawn)	-3.87
COc1ccc(CCN2C(=O)CSC2=Nc2ccc(F)c(Cl)c2)cc1OC	-0.59
Brc1ccccc1CN1CCN(Cc2ccco2)CC1	2.98
O=C(NC1CC1)c1cc2n(n1)C(C(F)(F)F)CC(c1ccco1)N2 (stereo not drawn)	-0.56
S=c1[nH]c(-c2ccc(Cl)cc2)cn1-c1ccccc1	0.46
SMILES	Dicer processing
N/C(CC(=O)Nc1ccc(F)cc1F)=N\OS(=O)(=O)c1ccc(Cl)cc1	1.02
COC(=O)COc1ccc2c(c1)C(=O)c1cc(OCC(=O)OC)ccc1-2	-4.13
N/C(CS(=O)(=O)Cc1ccco1)=N\OC(=O)c1ccc(Cl)cc1	4.82*
C#CCOC(=O)CCCN1C(=O)c2cccc3cccc(c23)C1=O	-1.49
COc1ccc(N2C(=O)CC(Sc3nnc(N)s3)C2=O)cc1 (stereo not drawn)	-0.43
Cc1ccc2oc(-c3ccco3)c(O)c(=O)c2c1	-2.85
CCOc1ccccc1OCc1nn2c(Cc3ccccc3)nnc2s1	-0.37
COC(=O)n1c(=O)oc2cc(Cl)ccc21	1.38
N#CC(C#N)=NNc1ccccc1Oc1ccc(Cl)cc1Cl	3.88*
Cc1cc2n(n1)C(c1cccs1)Nc1c(C)cccc1-2 (stereo not drawn)	1.43
c1ccc(CSc2nnc3nc4c5ccccc5c5ccccc5c4nn23)cc1	-0.86
O=C(c1cnc2ccccn12)C(F)(F)Sc1ccccc1	-0.53
Nc1ccc(CC2C(=O)Nc3ccccc32)cc1 (stereo not drawn)	0.41
COC(=O)Cc1[nH]nc2c1C(c1ccc(F)cc1F)C(C#N)=C(N)O2 (stereo not drawn)	-0.46
O=C(NC(CO)C(=O)O)c1ccccc1 (stereo not drawn)	2.07
COc1ccc(CCN2C(=O)CSC2c2ccc3c(c2)OCO3)cc1OC (stereo not drawn)	-0.66
O=C(CSc1ncccn1)c1ccc(O)c(O)c1	4.19*
COc1ccc(N2COC(C)c3nc4ccccc4n3C2)cc1 (stereo not drawn)	1.55
Cn1ccnc1SCC(=O)N1CCCC1	4.45*
C=CCn1nc2sc3ccccc3n2c(=O)c1=O	1.15
COCCOC(=O)C1=C(C)NC2=C(C(=O)CC(C)(C)C2)C1c1ccccc1OCc1ccccc1 (stereo not drawn)	-0.85
CCOC(=O)c1ccc(NC(N)=S)cc1	-0.12
Cc1ccc(C(=O)OCC(=O)C(C)(C)C)cc1N1C(=O)c2c(C)nc3ccccc3c2C1=O	3.22*
COc1ccc(C2SCCN2S(=O)(=O)c2ccc(C)cc2)cc1 (stereo not drawn)	-1.36
COc1cc(I)c(OC)cc1I	-0.52
SMILES	Dicer processing
Cc1cccc(-n2ncc3ccccc3c2=O)c1	4.25*
O=C(c1ccc(Cl)cc1)n1cc2c(n1)-c1cc(Cl)ccc1SC2	-0.37
O=c1c(=O)n2c(nn1CN1CCOCC1)sc1ccccc12	4.32*
O=C1c2cccc3c(Sc4ccccc4)ccc(c23)C(=O)N1CCc1ccccn1	0.73
CCN(CC)C(=O)Cn1cc(C(=O)c2ccco2)c2ccccc21	-0.38
N#C/C(=C\Nc1ccc(Cl)cn1)S(=O)(=O)c1ccccc1	3.23*
O=C(c1ccco1)c1cn(CCOc2ccc(F)cc2)c2ccccc12	1.61
CCOC(=O)c1[nH]c2ccc(F)cc2c1NC(C)=O	2.38
CSCCC(Nc1ncnc2c1oc1ccccc12)C(=O)O (stereo not drawn)	0.26
CCCOC(=O)C1=C(C)NC2=C(C(=O)CC(c3cccs3)C2)C1c1coc2ccc(C)cc2c1=O (stereo not drawn)	-0.42
Cn1c(=O)c2[nH]c(NCCc3ccccc3)nc2n(C)c1=O	1.01
O=C(O)Cc1sc(Nc2ccccn2)nc1-c1ccccc1	0.28
CCOC(=O)c1ncn(Cc2ccccc2)c1N	3.44*
CC(C)S(=O)(=O)c1cnc(COc2ccc(C(C)(C)C)cc2)nc1N	-1.3
CSC1=N/C(=C\c2ccc(Cl)cc2)C(=O)N1N(C)C	-0.39
CCN(CC)C(=S)Oc1c(C)cc(C)cc1C	0.56
CSC1=NNC(c2ccccn2)S1 (stereo not drawn)	-0.12
Cc1ccc(-c2nc3cc(NCc4ccc5c(c4)OCO5)ccc3o2)cc1	7.99*
CCc1c(C)nc(N2CCN(Cc3ccc4c(c3)OCO4)CC2)[nH]c1=O	3.92*
CSc1cc(-c2ccco2)[nH]c(=O)c1C#N	2
CC(=O)CSc1n[nH]c(CN2c3ccccc3Sc3ccccc32)n1	3.5*
Oc1ccc2ccccc2c1CN1CCN(c2ccc(F)cc2)CC1	-3.35
CC(C)NC(=O)c1cc2n(n1)C(C(F)(F)F)CC(c1ccc(Br)cc1)N2 (stereo not drawn)	1.77
COc1ccc(-c2cc(-c3cccs3)[nH]c(=S)c2C#N)cc1	1.06
COc1cccc2ccc(=O)n(C)c12	2.12
O=C(c1cccc(F)c1)N1CCN(C(=O)c2cc3n(n2)C(C(F)(F)F)CC(c2ccco2)N3)CC1 (stereo not drawn)	1.12
Cc1nnc(NC(=O)CSc2nnc3c(n2)[nH]c2ccccc23)s1	1.64
O=C1C=C(NCc2ccco2)CC(c2ccccc2)C1 (stereo not drawn)	1.18
CCOc1ccc(C2C(C(=O)OC(C)C)C(=O)CC(C)(O)C2C(=O)OC(C)C)cc1 (stereo not drawn)	0.27
